SMARCA2 act: activators of SMARCA2 function; 1% of 370,000 active; activation, % at 9.1 µM; MG213 cells, MMTV-luciferase reporter, dexamethasone, overnight; in the data active = activation above about 7.8%;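 note: 0% = vehicle wells and 100% = reference activator wells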
DYRK1A inh: inhibitors of rat Dyrk1A kinase | 0.43% of 310,000 active | inhibition, % at 12.5 µM | ADP-Glo luminescence, NFATc1 peptide; in the data active = inhibition above about 50%;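 note: plate controls were vehicle with enzyme for no effect and no enzyme for full effect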
dFosB act: mouse delta FosB homodimer activation | purified delta FosB, TAMRA-CDK5 oligo fluorescence polarization; percent of positive-control signal above neutral wells | P13346 | 0.99% of 340,000 active | activation, % at 25 µM;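 active = mean activation above about 17%, with every replicate also reaching it, limit read from the data, passing the limit was not always enough; inconclusive = only one of the two conditions met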
Rtt109 HAT inh: C. albicans Rtt109 histone acetyltransferase inhibition; Q5AAJ8; purified Rtt109/Vps75, ThioGlo CoA-SH fluorescence, 4 h; inhibition, % at 34.9 µM; 0.16% of 330,000 active; AID 540336;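 active = inhibition of at least 50% in every replicate; inconclusive = best replicate reaches 50% inhibition but some replicates fall short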
Target sequence (Q5AAJ8 whole entry, looked up): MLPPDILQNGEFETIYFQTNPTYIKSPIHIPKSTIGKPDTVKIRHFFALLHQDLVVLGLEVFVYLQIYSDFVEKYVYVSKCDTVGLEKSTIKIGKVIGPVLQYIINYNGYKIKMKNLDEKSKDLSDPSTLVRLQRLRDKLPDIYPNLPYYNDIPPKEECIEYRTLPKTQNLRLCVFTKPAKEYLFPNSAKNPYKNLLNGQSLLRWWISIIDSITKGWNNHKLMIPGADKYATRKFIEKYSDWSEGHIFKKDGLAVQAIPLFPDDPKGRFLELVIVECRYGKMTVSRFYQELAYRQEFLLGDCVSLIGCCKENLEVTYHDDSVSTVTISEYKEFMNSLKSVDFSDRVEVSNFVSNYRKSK
CDK5 p35 inh: CDK5/p35 (human) kinase inhibition. Recombinant CDK5/p35, ADP-Glo luminescence, 60 min. inhibition, % at 10 µM. 0.01% of 330,000 active;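 active = highest replicate inhibition of at least 50% and at least 75% of replicates reaching 50%; inconclusive = only one of the two criteria met; inactive = both criteria failed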;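 note: plate controls were DMSO neutral control for no effect and GW8510 at 10 µM for full effect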
esBAF inh: blocks esBAF chromatin remodeling in mouse ES cells. Bmi1-luciferase knock-in reporter, 24 h; 100% = twice the neutral-well signal. reporter increase, % at 12.5 µM. 2% of 350,000 active; in the data active = activation above about 40%; inconclusive = no clear call, values can overlap the other calls;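 note: 0% = median of the plate's neutral control wells and 100% = double that signal; a rise in the Bmi1 reporter signal indicates esBAF inhibition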
* = called active by the depositor; u = inconclusive; x = no result given; ! = a repeat was not active. Shown are actives, neighbours in structure and some others; about 3.2% of the full set was active somewhere.

SMILES	SMARCA2 act	DYRK1A inh	dFosB act	Rtt109 HAT inh	CDK5 p35 inh	esBAF inh
CC(C)NC(=O)N(C)C[C@H]1OCCCC[C@H](C)Oc2ccc(NC(=O)c3ccncc3)cc2C(=O)N([C@@H](C)CO)C[C@@H]1C	x	x	x	x	x	-4
CCCOC(=O)c1ccc(NC(=O)C(CC)CC)cc1	2	-5	-2	12	0	51*
O=C(C1CC1)N1CC[C@@H]2[C@H](CO)Nc3ccc(Br)cc3[C@@H]21	x	x	x	x	x	58*
COc1ccccc1C#CC1=CC(=O)CC(C)(C)C1	5	x	x	x	x	17
CCCNC(=O)Nc1ccc2c(c1)C(=O)N(C)C[C@H](OC)[C@H](C)CN(C(=O)C1CCCCC1)[C@H](C)CO2	x	x	x	x	x	4
C[C@@H]1CN([C@H](C)CO)C(=O)c2cc(C#Cc3ccncc3)cnc2O[C@H]1CN(C)C(=O)c1ccccc1F	x	x	x	x	x	5
OC(c1ccccc1)c1ncc(-c2ccccc2F)[nH]1 (centres undefined)	8	x	x	x	x	62*
Cc1cccc(CNc2ccc(C(CC(N)=O)NC(=O)c3ccccc3)cc2[N+](=O)[O-])c1 (centres undefined)	0	3	-2	-5	-4	-7
C[C@@H]1CCCCO[C@@H](CN(C)Cc2ccc3c(c2)OCO3)[C@@H](C)CN([C@H](C)CO)C(=O)c2cc(NS(=O)(=O)c3ccc(F)cc3)ccc2O1	x	x	x	x	x	4
COc1ccc(-c2ccc3c(c2)O[C@@H](CN(C)Cc2cccnc2)[C@@H](C)CN([C@H](C)CO)S3(=O)=O)cc1	x	x	x	x	x	0
O=C1CN(C(=O)/C=C/c2ccc(Cl)cc2)c2ccccc2N1	0	2	-14	56*	1	x
COc1ccc(-c2ccc3c(c2)[C@@H]2[C@@H](CCN2C(=O)CN2CCOCC2)[C@@H](CO)N3)cc1	x	x	x	x	x	49*
CC(C)Oc1ccc(C2CC(=O)NC2=O)cc1 (centres undefined)	1	11	1	3	-2	-3
COc1ccc(S(=O)(=O)N2CCN(C(=O)c3cc(-c4ccccc4OC)n[nH]3)CC2)cc1	0	-13	-15	7	1	-5
O=C(Nc1ncc(Cc2ccccc2Cl)s1)C1CCCO1 (centres undefined)	4	1	-4	1	1	71*
CCC(=O)Nc1cccc(NC(=O)c2ccc3c(c2)OCCO3)c1	1	-3	-7	6	1	72*
OC1CCN(c2c3c(nc4cc(-c5cccc(F)c5)nn24)CCCC3)CC1	3	-6	-12	-9	1	104*
CS(=O)(=O)Nc1cccc(NC(=O)c2cccc3c(-c4ccc(F)c(F)c4)coc23)c1	0	x	x	x	x	52*
O=C(c1cc2ccccc2oc1=O)N(Cc1ccco1)C1CCS(=O)(=O)C1 (centres undefined)	5	-2	-4	3	-1	82*
C[C@@H]1CN([C@H](C)CO)C(=O)c2cc(NC(=O)CCC(F)(F)F)ccc2O[C@@H]1CN(C)C	x	x	x	x	x	-2
O=C(C[C@H]1C=C[C@H](NC(=O)c2ccc(F)cc2)[C@@H](CO)O1)NCCc1ccccc1	x	x	x	x	x	6
O=C1c2ccccc2NC2(CCCC2)N1O	1	4	1	6	0	-3
CC(=O)NCCNc1nc2cc(-c3ccc(C)cc3)sc2c(=O)n1C	-4	x	x	x	x	54*
COc1ccc(S(=O)(=O)N2CCN(c3ccccn3)CC2)cc1OC	-2	-4	-4	53*	-2	0
O=C(/C=C/C=C/c1ccc2c(c1)OCO2)N1CCCCC1	4	3	-6	0	0	51*
SMILES	SMARCA2 act	DYRK1A inh	dFosB act	Rtt109 HAT inh	CDK5 p35 inh	esBAF inh
CC=Cc1ccc2n(c1=O)C[C@H]1N[C@@H]2[C@@H](C(=O)NCc2ccc3c(c2)OCO3)[C@@H]1CO (mixture of isomers)	x	x	x	x	x	0
Cc1ccc2cc3c(N)c4c(C)ccc(C)c4nc3nc2c1	4	-3	29*	1	0	11
COC(=O)c1ccc(NC(=O)CSc2nc(=O)cc(N)n2-c2ccccc2)cc1	1	-4	-10	-6	-4	-2
COc1cccc(CNc2ccc3c(c2)ncn3C)c1OC	-3	8	-1	-1	0	21
CC1(C)Cc2c(cnn2-c2ccc(F)cc2)C(NC(=O)CCN2CCCC2=O)C1 (centres undefined)	0	x	-9	0	x	44*
COc1ccccc1CNC(=O)C[C@@H]1C[C@H]2c3cc(NC(=O)CC4CC4)ccc3O[C@H]2[C@@H](CO)O1	x	x	x	x	x	-3
Cc1cccc(NC(=O)c2cc(-c3cc(C)cc(C)c3O)n[nH]2)c1	-3	-8	12	4	0	28
CN1CCN(C(=O)C[C@@H]2CC[C@H]3[C@@H](COc4ccc(NC(=O)c5cscn5)cc4C(=O)N3C)O2)CC1	x	x	x	x	x	-1
C[C@H]1CN([C@@H](C)CO)S(=O)(=O)c2ccc(Br)cc2O[C@@H]1CN(C)C	x	x	x	x	x	-4
CC(=O)Nc1ccc(Oc2nc(-c3ccccn3)nc3ccccc23)cc1	7.9*	7	-14	6	-1	x
CO[C@H]1CN(C)C(=O)c2cc(NC(C)=O)ccc2OC[C@@H](C)N(C(=O)CN2CCOCC2)C[C@@H]1C	x	x	x	x	x	-3
O=C(Nc1ccc(Cl)cc1)c1ccc2c(=O)n3c(nc2c1)CCCCC3	-1	-4	-13	0	0	50*
CC(=O)N(c1ccc2oc(=O)sc2c1)S(=O)(=O)c1cccc2cccnc12	-1	-4	2	135*	-1	-7
O=C(Nc1ccc(Cl)c(Cl)c1)N1CC=CCC1	4	3	-2	1	0	100*
C[C@H](CO)N1C[C@H](C)[C@@H](CN(C)C(=O)c2cnccn2)Oc2cc(C#CC3CC3)ccc2S1(=O)=O	x	x	x	x	x	2
Fc1cccc(CSc2ncnc3c2ncn3C2CCCCO2)c1 (centres undefined)	1	-7	-15	-38	1	83*
Cn1c(SCc2c(F)cccc2Cl)nnc1-c1cccs1	6	x	-2	x	-2	65*
CCCc1ccc2oc(C(=O)N3CCC(COC)C3)c(C)c2c1 (centres undefined)	6	2	-12	5	0	54*
C[C@@H]1CN([C@H](C)CO)C(=O)c2cc(NS(=O)(=O)c3ccc(Cl)cc3)ccc2O[C@@H]1CN(C)Cc1ccc(C(=O)Nc2ccccc2N)cc1	x	x	x	x	x	-23
C[C@@H]1CCCCO[C@@H](CN(C)C(=O)Nc2ccc3c(c2)OCO3)[C@H](C)CN([C@H](C)CO)C(=O)c2cc(NC(=O)Nc3ccc4c(c3)OCO4)ccc2O1	x	x	x	x	x	80*
CC(C)c1ccc(OCc2ccc(C(=O)N3CCCC3)o2)cc1	2	5	-14	14	0	-5
O=C(c1ccco1)N1CCN(c2ccc(Cl)cc2)CC1	5	-1	-3	4	0	48*
CC(=Nc1ccc(C)cc1)c1sc2ccccc2c1O	5	2	-8	-9	-2	x
COCC(=O)N[C@H]1C=C[C@@H](CC(=O)NCc2ccc(Cl)cc2)O[C@H]1CO	x	x	x	x	x	-1

From PubChem BioAssay
